Results filed as inconclusive are left out. Unmarked numbers belong to inactive results. The source made the active and inactive calls. Calls come from the whole dose curve; as a rule, active = well fitted cell-killing curve with a large enough effect in the repeat runs; inconclusive = weak or mixed curves, or effect the other way; inactive = flat fitted curve, though single readings scatter.
% is set by controls: 0 for no effect and ±100 for the full control effect.

One assay in a line: cAMP Responsive Elements (CRE) small molecule antagonists, cell-based qHTS assay: qHTS cell viability counter screen (AID 2060913). Note: nearly all actives have a fitted effect of over 40% in size. The note with it: CRE-bla HEK293T viability, CellTiter-Glo luminescence, 5 h; series mostly up to 92.4 µM; viability change, negative = cytotoxic: at the top concentration. The gist of the method: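 CRE-bla HEK293T cells were seeded in assay medium with 10% dialyzed FBS, incubated 18 hrs at 37 C, then exposed to compounds plus 0.25 uM final NKH477 for 3 hrs. Viability was read by CellTiter-Glo luminescence after 30 min, in the same wells.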
For the molecule `CC(C)C(=O)OCC(C)(C)C(OC(=O)C(C)C)C(C)C` (stereo not given), the Potency result was “inactive”.

`CC1=C(C(=O)Nc2ccccc2)S(=O)(=O)CCO1`: the “viability change, negative = cytotoxic” value is 14.3%.

Turning to `CCCSC(=O)N(CCC)CCC`, the “viability change, negative = cytotoxic” value was 7.51%.

Regarding `Clc1ccccc1-c1ccccc1Cl`, the “viability change, negative = cytotoxic” value is 19.3%.

Turning to `O=C(O)c1cc[c]([Hg][Cl])cc1`, the “viability change, negative = cytotoxic” value is -4.96%.

On to `C=C(C)C(=O)OCC1CO1` (stereo not given), for which the Potency result was “inactive”.

As to `COc1cnc(OC)n2nc(NS(=O)(=O)c3c(OCC(F)F)cccc3C(F)(F)F)nc12`, the “viability change, negative = cytotoxic” value is 3.03%.

With `COC(=O)C(C)N(C(=O)Cc1ccccc1)c1c(C)cccc1C` (stereo not given), the “viability change, negative = cytotoxic” value is 1.01%.

As for `CN(C)N`, the “viability change, negative = cytotoxic” value is -2.16%.

Consider `CC1(C)[C@H](/C=C2\CCSC2=O)[C@@H]1C(=O)OCc1coc(Cc2ccccc2)c1`, for which the “viability change, negative = cytotoxic” value was -12.9%.

Take `CCN(CC)c1ccccc1`: the Potency result was “inactive”.

In the case of `NNC(=O)c1cccnc1`, the “viability change, negative = cytotoxic” value is -4.07%.

As for `ClCc1ccccc1Cl`, the “viability change, negative = cytotoxic” value is 8.62%.

As to `O=C(O)C(Br)Br`, the Potency result was “inactive”.

Consider `CCN(CC)C1CCCCC1`, for which the “viability change, negative = cytotoxic” value is -3.31%.

With `COS(=O)(=O)OC`, the Potency result was “inactive”.

On to `CC(C)(C)C(O)C(Oc1ccc(-c2ccccc2)cc1)n1cncn1` (stereo not given), for which the “viability change, negative = cytotoxic” value is -8.7%.

`CC(C)(C)OO`: the “viability change, negative = cytotoxic” value was 0.523%.

Turning to `O=C1C(Cl)C(CCl)CN1c1cccc(C(F)(F)F)c1` (stereo not given), the “viability change, negative = cytotoxic” value is -4.54%.

`ClC(Cl)=C(Cl)Cl`: the “viability change, negative = cytotoxic” value is -4.4%.

Take `Nc1nc(N)nc(Cl)n1`: the “viability change, negative = cytotoxic” value was 1.35%.

Take `CCOP(=S)(OCC)SCSc1ccc(Cl)cc1`: the “viability change, negative = cytotoxic” value was -11.1%.

As to `Cc1ccc([N+](=O)[O-])cc1C`, the Potency entry is “inactive”.

With `O=C(O)CC(Cl)C(=O)O` (stereo not given), the “viability change, negative = cytotoxic” value was 2.01%.

On to `[O-][Cl+]O`, for which the “viability change, negative = cytotoxic” value was 1.66%.

In the case of `O=C(Oc1ccc(Br)cc1)N1CCN2CCC1CC2`, the “viability change, negative = cytotoxic” value was -0.84%.

In the case of `O=C(O)CBr`, the “viability change, negative = cytotoxic” value was 1.96%.

For the molecule `C=C(C)[C@@H]1CC=C(C=O)CC1`, the “viability change, negative = cytotoxic” value was 1.84%.

Consider `CCC[N+]1(C)CCCCC1`, for which the Potency result was “inactive”.

For `N#CCC#N`, the “viability change, negative = cytotoxic” value is 7.06%.

As to `COP(=O)(O)OC`, the “viability change, negative = cytotoxic” value was 1.69%.

Consider `Cc1ccn2nc(S(=O)(=O)Nc3c(F)cccc3F)nc2n1`, for which the “viability change, negative = cytotoxic” value was 7.46%.

Turning to `NNC(N)=O`, the “viability change, negative = cytotoxic” value was -10.3%.

On to `O=C(Cl)c1ccccc1`, for which the “viability change, negative = cytotoxic” value was 7%.

As for `C#C[C@]1(O)C=C[C@H]2[C@@H]3CCC4=CC(=O)CC[C@@H]4[C@H]3CC[C@@]21CC`, the “viability change, negative = cytotoxic” value is -1.96% [at 42.5 µM].

For `CC(C)(O)c1cnn2c(-c3ccc(F)c(-c4c(F)cccc4C#N)c3)cnc2n1`, the “viability change, negative = cytotoxic” value was 5.01%.

As for `CCOP(=O)(OCC)Oc1cc(C)nc(C(C)C)n1`, the “viability change, negative = cytotoxic” value was -1.2%.

With `Cc1cc(C(F)(C(F)(F)F)C(F)(F)F)ccc1NC(=O)c1cccc(I)c1C(=O)NC(C)(C)CS(C)(=O)=O`, the “viability change, negative = cytotoxic” value is 12.7% [at 42.5 µM].

In the case of `CCOC(=O)/C=C(C)/C=C/C[C@@H](C)CCCC(C)C`, the “viability change, negative = cytotoxic” value was -2.73%.

On to `CC(C)(CCl)C(=O)Cl`, for which the “viability change, negative = cytotoxic” value was -2.8%.

Another assay is described as follows: cAMP Responsive Elements (CRE) small molecule agonists, cell-based qHTS assay: qHTS cell viability counter screen (AID 2060914). Note: nearly all actives have a fitted effect of over 50% in size. The note with it: CRE-bla HEK293T viability, CellTiter-Glo luminescence, 5 h; series mostly up to 92.4 µM; activity change, negative = cytotoxicity: at the top concentration. The gist of the method: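 CRE-bla HEK293T cells in 10% dialyzed FBS medium were exposed to compounds for 3 h at 37C after 18 h plating. CellTiter-Glo was then added in the same wells, and luminescence was read after 30 min at room temperature.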
Background: In qHTS, concentration-response curves come from the screen itself.
Consider `CC(C)C(=O)OCC(C)(C)C(OC(=O)C(C)C)C(C)C` (stereo not given), for which the Potency result was “inactive”.

With `CC1=C(C(=O)Nc2ccccc2)S(=O)(=O)CCO1`, the “activity change, negative = cytotoxicity” value is -0.645%.

Take `CCCSC(=O)N(CCC)CCC`: the “activity change, negative = cytotoxicity” value is 0.708%.

Turning to `Clc1ccccc1-c1ccccc1Cl`, the “activity change, negative = cytotoxicity” value was 6.94%.

For `O=C(O)c1cc[c]([Hg][Cl])cc1`, the “activity change, negative = cytotoxicity” value was 24.3%.

`C=C(C)C(=O)OCC1CO1` (stereo not given): the Potency result is “inactive”.

Regarding `COc1cnc(OC)n2nc(NS(=O)(=O)c3c(OCC(F)F)cccc3C(F)(F)F)nc12`, the “activity change, negative = cytotoxicity” value was 4.27%.

On to `COC(=O)C(C)N(C(=O)Cc1ccccc1)c1c(C)cccc1C` (stereo not given), for which the “activity change, negative = cytotoxicity” value was -0.782%.

Take `CN(C)N`: the “activity change, negative = cytotoxicity” value is 1.07%.

As to `CC1(C)[C@H](/C=C2\CCSC2=O)[C@@H]1C(=O)OCc1coc(Cc2ccccc2)c1`, the “activity change, negative = cytotoxicity” value is -14.7%.

With `CCN(CC)c1ccccc1`, the “activity change, negative = cytotoxicity” value was 4.92%.

As for `NNC(=O)c1cccnc1`, the “activity change, negative = cytotoxicity” value is 2.55%.

As for `ClCc1ccccc1Cl`, the “activity change, negative = cytotoxicity” value is 4.22%.

For `O=C(O)C(Br)Br`, the Potency entry was “inactive”.

Turning to `CCN(CC)C1CCCCC1`, the “activity change, negative = cytotoxicity” value was -1.41%.

In the case of `COS(=O)(=O)OC`, the “activity change, negative = cytotoxicity” value was 10.2%.

Take `CC(C)(C)C(O)C(Oc1ccc(-c2ccccc2)cc1)n1cncn1` (stereo not given): the “activity change, negative = cytotoxicity” value is 12.4%.

Take `CC(C)(C)OO`: the “activity change, negative = cytotoxicity” value is -13.1%.

Consider `O=C1C(Cl)C(CCl)CN1c1cccc(C(F)(F)F)c1` (stereo not given), for which the “activity change, negative = cytotoxicity” value is 3.79%.

For the molecule `ClC(Cl)=C(Cl)Cl`, the “activity change, negative = cytotoxicity” value is -2.13%.

`Nc1nc(N)nc(Cl)n1`: the “activity change, negative = cytotoxicity” value is 7.3%.

As for `CCOP(=S)(OCC)SCSc1ccc(Cl)cc1`, the “activity change, negative = cytotoxicity” value is 0.688%.

On to `Cc1ccc([N+](=O)[O-])cc1C`, for which the Potency result is “inactive”.

For the molecule `O=C(O)CC(Cl)C(=O)O` (stereo not given), the “activity change, negative = cytotoxicity” value is 5%.

As for `[O-][Cl+]O`, the “activity change, negative = cytotoxicity” value was 0.106%.

As to `O=C(Oc1ccc(Br)cc1)N1CCN2CCC1CC2`, the “activity change, negative = cytotoxicity” value was -16.4%.

As for `O=C(O)CBr`, the “activity change, negative = cytotoxicity” value is -0.721%.

`C=C(C)[C@@H]1CC=C(C=O)CC1`: the “activity change, negative = cytotoxicity” value is 0.213%.

For the molecule `CCC[N+]1(C)CCCCC1`, the Potency entry is “inactive”.

Consider `N#CCC#N`, for which the “activity change, negative = cytotoxicity” value is 1.34%.

For the molecule `COP(=O)(O)OC`, the “activity change, negative = cytotoxicity” value was 2.72%.

Turning to `Cc1ccn2nc(S(=O)(=O)Nc3c(F)cccc3F)nc2n1`, the “activity change, negative = cytotoxicity” value is 4.77%.

Turning to `NNC(N)=O`, the “activity change, negative = cytotoxicity” value was -7.17%.

Consider `O=C(Cl)c1ccccc1`, for which the “activity change, negative = cytotoxicity” value is 1.58%.

Regarding `C#C[C@]1(O)C=C[C@H]2[C@@H]3CCC4=CC(=O)CC[C@@H]4[C@H]3CC[C@@]21CC`, the “activity change, negative = cytotoxicity” value is -5.07% [at 42.5 µM].

As to `CC(C)(O)c1cnn2c(-c3ccc(F)c(-c4c(F)cccc4C#N)c3)cnc2n1`, the “activity change, negative = cytotoxicity” value was 7.87%.

Take `CCOP(=O)(OCC)Oc1cc(C)nc(C(C)C)n1`: the “activity change, negative = cytotoxicity” value is -0.118%.

With `Cc1cc(C(F)(C(F)(F)F)C(F)(F)F)ccc1NC(=O)c1cccc(I)c1C(=O)NC(C)(C)CS(C)(=O)=O`, the “activity change, negative = cytotoxicity” value was 12.5% [at 42.5 µM].

For `CCOC(=O)/C=C(C)/C=C/C[C@@H](C)CCCC(C)C`, the “activity change, negative = cytotoxicity” value was 15.8%.

In the case of `CC(C)(CCl)C(=O)Cl`, the “activity change, negative = cytotoxicity” value was 2.11%.

For the origin of these results see PubChem BioAssay (Tox21).
